About 1,100 (1.7%) of roughly 63,000 compounds were called active. Many of the other results were omitted from the sample, so actives are more common in it than they were. Results with a measured potency or affinity are listed apart. A number with no mark means an inactive call. Rule as the data show it: active = cytotoxicity above about 50%; inactive = the rest.

This test is described as follows: HPDE-C7 pancreatic duct cell viability loss – fluorescence, HTS (AID 430).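 Also: cells exposed to compound for 48 hours before viability readout; 0% = vehicle and 100% = reference cytotoxic drug.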 Particulars: HPDE-C7 pancreatic duct cells viability, at 10 µM, stronger effect = higher value.
As to `N[C@@H](Cc1ccc(O)c(I)c1)C(=O)O`, the cytotoxicity is -10.4%.

Turning to `CCn1c(SCC(=O)Nc2ccc3c(c2)c2ccccc2n3CC)nnc1-c1ccco1`, the cytotoxicity is 49%.

As to `Cc1nc2ccccc2c(=O)n1/N=C/c1c(O)ccc2oc3c(c12)CCCC3`, the cytotoxicity was 63% (active).

For the compound `N#Cc1c(-c2ccco2)nc(SCC(=O)Nc2cccc(Cl)c2)[nH]c1=O`, the cytotoxicity was 19%.

For the compound `O=C(CSc1ncnc2c1oc1ccccc12)Nc1cccc(C(F)(F)F)c1`, the cytotoxicity is 2.9%.

Regarding `O=C(NCC1CCCO1)C1CC(=O)N(c2ccc(F)c(Cl)c2)C1` (centres undefined), the cytotoxicity is 3.4%.

For `Cc1cccc2sc(NC(=O)CN(C)S(=O)(=O)c3cccs3)nc12`, the cytotoxicity is 14.9%.

For `CCOc1ccccc1CNC(=O)C1CCN(c2nc3ccccc3o2)CC1`, the cytotoxicity is -9.3%.

Turning to `CC(=O)Nc1ccc(S(=O)(=O)NCC(C)NS(=O)(=O)c2ccc(NC(C)=O)cc2)cc1` (centres undefined), the cytotoxicity is -20%.

As to `Cn1c(-c2ccc(F)cc2)cnc1NCc1ccccc1`, the cytotoxicity was -16.5%.

Take `O=S1(=O)C=C(Sc2nnc(-c3ccccc3)o2)c2ccccc21`: the cytotoxicity is 47.8%.

On to `O=C(O)c1cccc(CN2C(=O)SC(Nc3ccccc3)C2=O)c1` (centres undefined), for which the cytotoxicity was -3.2%.

For `CN1CCN(c2nc(Nc3cccc(C(F)(F)F)c3)nc(N3CCOCC3)n2)CC1`, the cytotoxicity is 65.4% (active).

In the case of `O=c1oc2cc(O)ccc2c2c1CCCC2`, the cytotoxicity is 30.9%.

Consider `CC(=O)c1c(C)[nH]c(C(=O)N2CCN(c3ncccn3)CC2)c1C`, for which the cytotoxicity was 2.1%.

Take `CC(C)[C@H](NC(=O)OC(C)(C)C)c1nnc(S(=O)(=O)Cc2c(F)cccc2Cl)o1`: the cytotoxicity is -7.3%.

Take `CC1(C)CC(=O)C2=C(C1)NC(SCC(=O)Nc1ccccc1)=C(C#N)C21CCCCC1`: the cytotoxicity was -19.2%.

As to `Cc1nc(N2CCCC2)c2nnn(Cc3ccccc3Cl)c2n1`, the cytotoxicity is -10.9%.

In the case of `Clc1ccc(-n2nnnc2Sc2ncnc3sccc23)cc1`, the cytotoxicity is 4.6%.

Turning to `O=C(NC1CCCCC1)C(c1ccccc1F)N(Cc1ccco1)C(=O)Cn1nnc2ccccc21` (centres undefined), the cytotoxicity was 63.4% (active).

In the case of `COc1cc(NC(=O)Nc2ccccc2)c(OC)cc1NC(=O)CN1CCCCC1`, the cytotoxicity is 6.1%.

Turning to `CCOCCCN(Cc1cc2cc(C)cc(C)c2[nH]c1=O)C(=O)N(CC)CC`, the cytotoxicity was -8.9%.

For `O=C(Nc1nc2ccccc2n1CCOc1ccccc1)c1ccco1`, the cytotoxicity was -12.8%.

For the compound `N#Cc1cn(CC(=O)O)c2ccccc12`, the cytotoxicity was -15.5%.

`CC(Oc1ccc(Cl)cc1Cl)C(=O)Nc1ccncc1` (centres undefined): the cytotoxicity is -0.5%.

In the case of `O=C(NCC1CCCO1)c1sc(=S)n2c1[nH]c(=O)c1ccc(C(=O)N3CCCCC3)cc12` (centres undefined), the cytotoxicity was -5.8%.

`COc1cc(-c2nnc3sc(-c4cccs4)nn23)cc(OC)c1OC`: the cytotoxicity is 75.8% (active).

Turning to `CN(c1ccccc1)S(=O)(=O)c1ccc(C(=O)Nc2nccs2)cc1`, the cytotoxicity was -7.3%.

For the compound `COc1cccc(OCC(O)CN2CCC(C)CC2)c1` (centres undefined), the cytotoxicity is 0.1%.

Turning to `COc1ccc(C(=O)OC(C)CN2CCOCC2)cc1OC` (centres undefined), the cytotoxicity was -1.4%.

On to `Cc1cc(C(=O)NCCCN2CCOCC2)n(-c2ccccc2)n1`, for which the cytotoxicity was 1.2%.

For the compound `Cc1cccc(OCCn2c(=O)n(C)c3ccccc32)c1`, the cytotoxicity is -3.7%.

As for `CCc1ccccc1N(CC(=O)N1CCN(c2ccccc2)CC1)S(C)(=O)=O`, the cytotoxicity was -3%.

Regarding `COc1cc(S(=O)(=O)N2CCCCC2)ccc1NC(=O)c1ccc(F)cc1`, the cytotoxicity is -7.1%.

On to `CCOCc1nnc(NC(=O)CSCc2ccccc2)s1`, for which the cytotoxicity is -3.4%.

With `CCOc1nc(-c2ccccc2)ccc1-c1noc(-c2ccncc2)n1`, the cytotoxicity was 5.2%.

As to `Cc1cc(C)n(C(=O)CNC(=O)COc2ccccc2)n1`, the cytotoxicity was -2.7%.

Take `COc1ccc(C(c2sc3nc(C)nn3c2O)N2CCC(O)CC2)cc1OC` (centres undefined): the cytotoxicity is -15.1%.

In the case of `CCOC(=O)CSC1=C(C#N)C(c2ccc3c(c2)OCO3)CC(=O)N1` (centres undefined), the cytotoxicity was 43.8%.

For `COc1cccc2c1C(=O)c1c(O)c3c(c(O)c1C2=O)C[C@@](O)(C(C)=O)C[C@@H]3O[C@H]1C[C@H](N)[C@H](O)[C@H](C)O1`, the cytotoxicity was 108% (active).

Turning to `Cc1cc(C(C)(C)C)oc1C(=O)N1CCN(C(=O)c2oc(C(C)(C)C)cc2C)CC1`, the cytotoxicity was 4%.

On to `Cc1c(NC(=O)Nc2ccc(Cl)cc2)c(=O)n(-c2ccccc2)n1C`, for which the cytotoxicity was -19.8%.

Regarding `O=C(OC1CCOC1=O)c1ccc(S(=O)(=O)N2CCCCCC2)cc1` (centres undefined), the cytotoxicity was -10.6%.

On to `COc1cc2c(=O)n(Cc3ccco3)c(=O)n(CC(=O)c3ccc(Br)cc3)c2cc1OC`, for which the cytotoxicity is 86% (active).

For `CCOCCOC(=O)COc1ccc(N2C(=O)c3ccccc3C2=O)cc1`, the cytotoxicity is -18.5%.

For the compound `N#CC1=C(N)NC(SCc2ccccc2)=C(C#N)C12CCCCC2`, the cytotoxicity is 72.2% (active).

Regarding `CCOC(=O)C1CCN(C(=O)c2cc(S(=O)(=O)N3CCOCC3)c(Cl)cc2Cl)CC1`, the cytotoxicity is 3.3%.

With `CCCn1nc(NC(=O)c2cccs2)c2cc3cc(OC)ccc3nc21`, the cytotoxicity is -7.4%.

Regarding `CCOC(=O)C1=C(C)NC(SCc2cc(=O)[nH][nH]2)=C(C#N)C1c1cccs1` (centres undefined), the cytotoxicity was 37.1%.

Take `CCC(=O)OC1=C2C(=Nc3c(c(=O)n(C)c(=O)n3C)C2c2ccccc2)c2ccccc21` (centres undefined): the cytotoxicity is 0.2%.

With `Cc1c(NC(=O)c2cc(-c3ccccc3)on2)c(=O)n(-c2ccccc2)n1C`, the cytotoxicity is -4.6%.

Regarding `Cc1cccc(-c2nnc(-c3ccc(N)cc3)o2)c1`, the cytotoxicity is -2%.

Turning to `Cc1cc(=O)[nH]c(SCCOc2cccc(C(F)(F)F)c2)n1`, the cytotoxicity was -4.8%.

On to `CCOC(=O)N1CCN(Cc2cc(=O)oc3ccc4ccccc4c23)CC1`, for which the cytotoxicity is 14.3%.

Take `C=CCn1c2ccccc2c2nnc(SCCCn3c(=O)[nH]c4ccccc43)nc21`: the cytotoxicity is 89.5% (active).

As for `Cc1nnc(SCCn2c(N3CCN(C)CC3)nc3c2c(=O)[nH]c(=O)n3C)s1`, the cytotoxicity was -9.1%.

Take `COc1ccccc1NC(=O)c1ccc(-c2ccccc2F)o1`: the cytotoxicity was -0.2%.

Regarding `COn1cnnc1-c1ccccc1`, the cytotoxicity is -8.8%.

As to `Cn1c(N2CCN(c3ccccn3)CC2)nc2c1c(=O)n(Cc1ccccc1Cl)c(=O)n2C`, the cytotoxicity was -12.8%.

Take `COc1ccc(S(=O)(=O)NCCSc2ccc(C)cc2)cc1OC`: the cytotoxicity was 12.8%.

In the case of `O=C(CN1C(=O)c2ccccc2S1(=O)=O)Nc1ccc(S(=O)(=O)N2CCCCC2)cc1`, the cytotoxicity was -22%.

For `Cc1ccc2c(c1)C(c1ccc(F)cc1)N(C(=O)C1CC1)CC(=O)N2` (centres undefined), the cytotoxicity is -2%.

Consider `CCCC(c1nnnn1Cc1ccc(F)cc1)N1CCN(C2CCCCC2)CC1` (centres undefined), for which the cytotoxicity was 10.8%.

On to `O=c1c2ccccc2[nH]c(=S)n1CCN1CCN(Cc2ccccc2)CC1`, for which the cytotoxicity is -3.8%.

The values are drawn from PubChem BioAssay AID430 (Sanford-Burnham Center for Chemical Genomics, 2006).
